Rows were chosen to be rich in hits. Some 2.8% of all compounds tested hit in one or more screens of this group.
c-Myc SMM: binders of human c-Myc, primary screen, biochemical, small molecule microarray, anti-His fluorescence. Myc proto-oncogene protein (Homo sapiens), P01106. His-c-Myc binding. calls only. 17,000 compounds, 1.5% hits. AID 624141, 2012;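 active means spot fluorescence over background with P-value below 7% in all four replicate spots, showing protein binding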
p53 PUMA act: mutant p53 pathway re-activators, primary screen, cell-based, SW480, luciferase, single point, HTS. SW480 PUMA-promoter luciferase, p53 mutant reactivation. activation, % at 9.98 µM. 28,000 compounds, 1.5% hits. AID 624151, 2012; in the data active means activation above about 52%
STAT3 binder: STAT3 binders, primary screen, biochemical, small molecule microarray, single point, set 2 | Signal transducer and activator of transcription 3 (Homo sapiens), P40763 | His-STAT3 binding, anti-His fluorescence | calls only | 17,000 compounds, 0.2% hits | AID 624138, 2012;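 active means compounds whose four printed spots each show fluorescence over background unusually high for their array block, chance value under 7%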
p53 mut binder: binders of human mutant p53, primary screen, biochemical, small molecule microarray, anti-GST fluorescence; AID 624136, 2012; small molecule microarray binding; 17,000 compounds, 0.4% hits; mutant tumor protein p53 (GST-tagged), Homo sapiens; calls only;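 active means compounds whose four printed spots each glow above background more than chance allows, each with a p-value under 7%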
NFkB SMM: binders of NF-kB p50 subunit, primary screen, biochemical, small molecule microarray, anti-His fluorescence; AID 624139, 2012; Nuclear factor NF-kappa-B p105 subunit (Homo sapiens), P19838; anti-His fluorescence binding; calls only; 17,000 compounds, 1.3% hits;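 active means spot fluorescence over background significantly raised, with a chance value under 7% in all four replicate spots of the compound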;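 further: probe protein is his-tagged human p50 processed subunit at 1 µg/ml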
Target sequence (P19838 1-433 limits assumed): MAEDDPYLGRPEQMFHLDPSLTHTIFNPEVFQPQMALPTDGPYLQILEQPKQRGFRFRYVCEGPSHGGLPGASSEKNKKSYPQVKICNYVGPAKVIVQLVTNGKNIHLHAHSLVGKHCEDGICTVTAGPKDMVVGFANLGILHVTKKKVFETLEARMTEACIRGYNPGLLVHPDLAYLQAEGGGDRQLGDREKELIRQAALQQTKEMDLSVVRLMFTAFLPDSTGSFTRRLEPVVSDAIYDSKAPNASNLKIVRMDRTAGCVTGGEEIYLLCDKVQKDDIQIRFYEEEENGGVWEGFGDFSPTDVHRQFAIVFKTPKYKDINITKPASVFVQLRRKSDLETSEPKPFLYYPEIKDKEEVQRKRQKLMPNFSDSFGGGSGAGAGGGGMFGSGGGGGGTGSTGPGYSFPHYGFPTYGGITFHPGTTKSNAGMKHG
Of the large screens only hits and unclear results are named; the others gave an inactive call.

O=C1c2ccccc2CN1CCNS(=O)(=O)c1ccc2oc3ccccc3c2c1	none (no result: c-Myc SMM, STAT3 binder, p53 mut binder, NFkB SMM)
CC(C)Cc1ccc(/C=C/C(=O)N2CCOCC2)cc1	p53 PUMA act 81 (no result: c-Myc SMM, STAT3 binder, p53 mut binder, NFkB SMM)
C=CCn1c(SCC(=O)O)nnc1-c1ccccc1	none (no result: c-Myc SMM, STAT3 binder, p53 mut binder, NFkB SMM)
C[C@@H]1CCCCO[C@@H](CN(C)C(=O)Nc2ccc(C(F)(F)F)cc2)[C@@H](C)CN([C@H](C)CO)C(=O)c2cc(NS(C)(=O)=O)ccc2O1	none
Cc1[nH]c2ccccc2c1C(=O)CSc1nnc2ccccn12	p53 PUMA act 95 (no result: c-Myc SMM, STAT3 binder, p53 mut binder, NFkB SMM)
O=C(CSc1nnc(-c2ccc(Cl)cc2)o1)Nc1ccc(I)cc1	none (no result: c-Myc SMM, STAT3 binder, p53 mut binder, NFkB SMM)
O=C(Nc1sccc1C(=O)N1CCOCC1)c1cc2ccccc2oc1=O	none
COc1ccc(C(=O)NCC(=O)Nc2cccc(C(F)(F)F)c2)cc1	none
C=C1CC[C@@]2(OC1)O[C@H]1CC3[C@@H]4CC=C5C[C@H](O[C@@H]6OC[C@H](O)[C@H](O)[C@H]6O[C@@H]6O[C@@H](C)[C@H](O)[C@@H](O)[C@H]6O)C[C@@H](O)[C@]5(C)C4CC[C@]3(C)[C@H]1[C@@H]2C (stereo not given in full)	c-Myc SMM active, NFkB SMM active
CCn1c(SCC(=O)c2cccc([N+](=O)[O-])c2)nnc1-c1ccc(Cl)cc1Cl	none (no result: c-Myc SMM, STAT3 binder, p53 mut binder, NFkB SMM)
O=C1O[C@@H](c2ccccc2)[C@@H](c2ccccc2)N2[C@@H](c3ccc(OCCO)cc3)[C@]3(C(=O)Nc4ccccc43)[C@@H](C(=O)N3CCCCCCC3)[C@H]12	c-Myc SMM active, p53 mut binder active, NFkB SMM active (no result: p53 PUMA act)
CC(=O)C(C)Sc1ncnc2sc(-c3ccccc3)cc12 (stereo not given)	p53 PUMA act 73 (no result: c-Myc SMM, STAT3 binder, p53 mut binder, NFkB SMM)
O=C1O[C@@H](c2ccccc2)[C@@H](c2ccccc2)N2[C@@H](c3ccccc3OCCO)[C@]3(C(=O)Nc4ccc(C#CC5=CCCCC5)cc43)[C@@H](C(=O)N3CCCCCCC3)[C@H]12	none (no result: p53 PUMA act)
C[C@@H]1CCCCO[C@@H](CN(C)C(=O)Nc2ccc(C(F)(F)F)cc2)[C@H](C)CN([C@H](C)CO)C(=O)c2cc(NS(C)(=O)=O)ccc2O1	none
Cc1ccc2oc(-c3cccc(NC(=O)COc4ccc(Cl)cc4)c3C)nc2c1	p53 PUMA act 66 (no result: c-Myc SMM, STAT3 binder, p53 mut binder, NFkB SMM)
C[C@H]1CN([C@@H](C)CO)C(=O)c2cccc(NC(=O)Nc3ccc(C(F)(F)F)cc3)c2O[C@@H]1CN(C)CC1CC1	STAT3 binder active
Cc1ccc(OCC(=O)Nc2cccc(C(=O)O)c2C)cc1	p53 PUMA act 66 (no result: c-Myc SMM, STAT3 binder, p53 mut binder, NFkB SMM)
C=CCn1c(SCC(=O)O)nnc1-c1cccc(C)c1	c-Myc SMM active
CCn1c(SCc2nc3ccccc3[nH]2)nc2sc(C)c(C)c2c1=O	none (no result: c-Myc SMM, STAT3 binder, p53 mut binder, NFkB SMM)
COc1cc2c(cc1OC)CN(C(=O)[C@H]1[C@@H]3C(=O)O[C@@H](c4ccccc4)[C@@H](c4ccccc4)N3[C@@H](c3ccc(OCCO)cc3)[C@]13C(=O)Nc1ccc(C#CC4=CCCCC4)cc13)CC2	NFkB SMM active (no result: p53 PUMA act)
CC(C)NS(=O)(=O)c1ccc(OCC(=O)N2CCOCC2)cc1	none (no result: c-Myc SMM, STAT3 binder, p53 mut binder, NFkB SMM)
OCCN(CCO)Cc1ccc(Br)cc1	p53 mut binder active
CCc1cccc(C)c1NC(=O)CSc1nnc(-c2ccc(OC)cc2)n1C	none (no result: c-Myc SMM, STAT3 binder, p53 mut binder, NFkB SMM)
C[C@@H]1O[C@@H](O[C@H]2[C@H](O)[C@@H](O[C@@H]3O[C@H](CO)[C@@H](O)[C@H](O)[C@H]3O)[C@H](O[C@H]3CC[C@@]4(C)C(=CC[C@@H]5C4CC[C@@]4(C)C5C[C@@H]5O[C@]6(CC[C@@](C)(CO)O6)[C@@H](C)[C@@H]54)C3)O[C@@H]2CO)[C@H](O)[C@H](O)[C@H]1O (stereo not given in full)	none
C[C@H](CO)N1C[C@H](C)[C@@H](CN(C)C(=O)Nc2ccc(C(F)(F)F)cc2)Oc2c(NC(=O)NC3CCCCC3)cccc2C1=O	c-Myc SMM active, NFkB SMM active
COc1ccc(C(=O)Nc2sc3c(c2C(=O)NC2CCS(=O)(=O)C2)CCCC3)cc1OC (stereo not given)	none
N/C(=N\O)c1ccc(N2CCN(c3ncccc3C(F)(F)F)CC2)nc1	p53 PUMA act 142 (no result: c-Myc SMM, STAT3 binder, p53 mut binder, NFkB SMM)
